Reference: ChEMBL document CHEMBL4513160, “CO-ADD screening of MMV (CH) - Small Polar Library”
The campaign covered roughly 18,000 compounds. Fewer than 10 showed an effect of 50% or more. The list is a sample of the results.

These molecules were tested on Pseudomonas aeruginosa (assay: Antibacterial activity against Pseudomonas aeruginosa PAO397 [PAO1 d(mexAB-oprM) d(mexCD-oprJ) d(mexEF-oprN) d(mexJKL) d(mexXY) d(opmH)] (CO-ADD:GN_211); MIC in CAMBH media using NBS plates, by OD(600)). Settings: Concentration 300 ug.mL-1, ASSAY_TEST Inhibition of Bacterial Growth, detection method Absorption (OD600), MEDIA CAMHB, plate type 384well, CORNING #3640, time 18 hr.
Assay type: functional

Structure (SMILES) | Inhibition [%]
CCc1ccccc1CN | 3.32
COc1ccc(-c2cncc(N)c2)cc1CO | -5.49
O=C(CCc1ccccn1)NCCn1cccc1 | 9.1
CCc1nnc(NC2CCOC3(CCOCC3)C2)o1 (centres undefined) | 8.44
CCNC(=O)CSc1nc(C)c(C)n1CCOC | 3.04
CCn1ccc(C(=O)NCc2ccco2)n1 | 2.87
CN(C(=O)COCC1CC1)c1nc2ccccc2n1C | 4.52
COc1ccc(Cl)cc1NC(=O)N[C@@H]1CNCC[C@H]1O | -35.77
O=C(CNC(=O)N1CCC=C(Br)C1)N1CCCCC1 | -37.56
NCCN1C(=O)COc2ccccc21 | -12.94
CCc1cccc(S(=O)(=O)N2CC[C@H](N)C2)c1 | -15.97
CCc1ccc(CN2Cc3cnn(CCO)c3C2)nc1 | 18.58
CN(C)C1(CNC(=O)c2cn[nH]c2)CCOCC1 | -13.75
c1ccc(C/N=C2/CCCCCN2)nc1 | 23.32
Nc1ccc(CN2CCN(CC(F)(F)F)CC2)cn1 | -9.81
CNc1nnc(SCc2csc(NC(C)=O)n2)s1 | -5.82
CC1(C)CN(CC(O)C(F)(F)F)CCO1 (centres undefined) | 7.85
Cc1ccc(C(=O)NCCNC(=O)c2ccco2)cc1 | -53.65
COc1ccc2c(c1)[C@@H](O)CCC2 | -31.22
CCCOc1cccc(NCCCS(C)(=O)=O)c1 | 1.09
CO[C@H]1CNCC1NC(=O)Cc1ccc(F)cc1F (some centres undefined) | 11.48
CCNc1ncc(C(=O)N[C@@H]2CC[C@@H](N)C2)cn1 | 21.83
CN(C)C(CNC1=NCCN1)c1ccsc1 (centres undefined) | -1.92
CC(=O)NC(CC(=O)N1CCCC1)c1ccc(Cl)cc1 (centres undefined) | -24.39
O=C1CC(N2CCN(Cc3ccccc3)CC2)C(=O)N1 (centres undefined) | -12.59
COCCNC(=O)CN1CCC2(CC1)OCCO2 | 24.44

Structure (SMILES) | Inhibition [%]
O=C(CN1CCNC(=O)C1)NCCOc1ccccc1 | 25.17
CC(O)CCS(C)(=O)=O (centres undefined) | 4.88
O=C(CCc1ccc2[nH]ccc2c1)N1CCOCC1 | -29.4
COc1c(CNC(=O)c2cccs2)c(C)nn1C | -17.79
Cc1cc(C)n(-c2ccc(C(=O)NC(C)(C)C)cn2)n1 | 9.83
CC(=O)NC(C(=O)Nc1cccc(C)n1)C(C)C (centres undefined) | -8.54
CN1CCOC(C(=O)Nc2ncc(Cl)s2)C1 (centres undefined) | -8.17
N[C@@H]1CC[C@@H]1NC(=O)CCn1cc(Cl)cn1 | -25.34
CCNC(=O)COC(=O)c1cc(O)nc2ccccc12 | -1.47
CCC[C@H]1CN(C(=O)c2csc(NC)n2)C[C@@H]1N | 2.64
Cc1cc(C)cc(OCC(=O)N2CCNCC2)c1 | -0.07
CNC(=O)c1nc(-c2ccc(C(F)(F)F)cc2)no1 | 32.14
O=C(CN1CCCC1c1ccco1)N1CCOCC1 (centres undefined) | 18.12
Cc1cc(NC(=O)Nc2ccccn2)n(C)n1 | 4.35
CCN(C)CCNC(=O)c1cc(C2CC2)[nH]n1 | -3.76
CC(O)CN(C)c1ncc(Br)cn1 (centres undefined) | -40.03
COc1ccc(C)c(NC(=O)N(C)CCN(C)C)c1 | -15.47
c1nsnc1-c1nc(C2CCCO2)no1 (centres undefined) | -21.13
CC(C#N)CNC(=O)c1c(O)cc(F)cc1F (centres undefined) | 13.91
Cn1ccnc1SCCNCC1(O)CNCCOC1 (centres undefined) | 1.72
CCOc1cc(C(=O)NC2=NCCS2)ccc1OC | 13.17
COCC(=O)Nc1cccc(CN2CCCC2)c1 | -2.77
COc1ccc(Br)c(S(=O)(=O)N(C)C)c1 | -20.8
COC(=O)CN1CCCC1=O | 5.23
Cc1ccccc1CN1CCCN(CCC(N)=O)CC1 | -4.93
CCCNC(=O)C1CCN(c2ncccc2C#N)CC1 | -18.27

Structure (SMILES) | Inhibition [%]
N#CCSCC(=O)NCc1ccccc1F | -29.21
CC(=O)NC1CCN(Cc2ccc(F)c(F)c2)CC1 | -27.6
COc1cc(CCCN)cc(OC)c1O | 4.59
CC(C)(C(=O)N1CC[S+]([O-])C(C)(C)C1)c1ccccc1 (centres undefined) | 12.17
NCC1CCCOC1 (centres undefined) | 10.08
Cc1sc(S(N)(=O)=O)cc1N | 7.68
CC1(C)Cc2cccc(OCCN)c2O1 | -35.66
COc1cc(F)c(C(=O)N[C@@H]2CCNC[C@H]2O)c(F)c1 | 19.43
CC(CC(=O)N1CC[C@H](O)C1)c1cccc(F)c1 (some centres undefined) | -15.14
CC(C)n1cc(C(=O)NCCN(C)S(C)(=O)=O)cn1 | 17.41
NC1CCN(S(=O)(=O)C2CC2)CC1 | 17.98
O=C(c1ccc(Br)cn1)N1CCN(CCO)CC1 | 18.45
CN(C)C1CCCN(C(=O)c2n[nH]c(N)c2Cl)CC1 (centres undefined) | -17.73
COc1ccc(CNC(=O)C2=COCCO2)cc1OC | 2.02
CN(C)[C@@H]1CN(C(=O)c2ncccn2)C[C@H]1CO | 3.69
CN(C)CCOC1CCNCC1 | 12.65
Cn1c(N)nc2cc(F)ccc21 | -7.38
CC(CS(C)(=O)=O)NC(=O)C(C)(C)C (centres undefined) | -7.14
CC(Cn1cccn1)NC(=O)CCc1ccc(F)cc1 (centres undefined) | -50.8
NC(=O)CN1CCC(NC(=O)c2cc(Br)c[nH]2)CC1 | 14.11
O=C(NC(C1CCNCC1)[C@H]1C[C@H](O)C1)C1(CO)CC1 (some centres undefined) | 10.73
O=C(c1cccc(-n2cccn2)n1)N1CCCC1 | 17.03
CN1Cc2cccn2CC1CNC(=O)NC1CCCC1 (centres undefined) | -13.25
NCC1CCN(c2cnn(CC3CCC3)c(=O)c2)CC1 | -9.55
Cn1nc(C(=O)NCc2cc(Cl)ccn2)ccc1=O | -9.69
CC(C)(C)c1noc(CN2CCSCC2)n1 | -15.23

Structure (SMILES) | Inhibition [%]
COCCN(C)C(=O)Nc1cccc(C)n1 | -9.37
COc1ccc(C(N)c2ccncc2)cc1 (centres undefined) | -28.12
CNc1ccc(N2CCOCC2)nc1 | -26.42
CC(c1ccc(F)cc1)N(C)C(=O)CCCN (centres undefined) | -12.4
O=C1CN(Cc2ncc[nH]2)CCN1C1CCCC1 | 2.49
NC1CCCN(c2noc(-c3ccccc3)n2)CC1 (centres undefined) | 0.95
CCOCC(=O)N1C[C@H](CO)C[C@H](CN2CCCC2)C1 | -0.69
c1ccc(C2=NCCN2)nc1 | 8.57
NC1CC(c2cc(NCC[C@H]3CCCN3)ncn2)C1 (some centres undefined) | 15.98
CC(C)c1nc(CN(CCO)Cc2nccn2C)co1 | -7.36
CC(C)(C)C(=O)Nc1ccc(N2CCNC(=O)C2)cc1 | 7.8
COC(=O)CNc1ccc2ccn(C)c(=O)c2c1 | 13.73
NCc1cc2c([nH]c1=O)CCCC2 | 4.51
CN1N=C(C(=O)Nc2ccc(Cl)cn2)CCC1=O | 8.23
CC(C)N(CCOc1ccccc1C#N)CC(N)=O | -27.27
Cc1cc(NC(=O)CCn2ccnc2)no1 | 1.69
Cn1nc(C(F)(F)F)c(Cl)c1C(=O)N[C@@H]1CCNC1 | 31.11
CC(C)CC(=O)NCc1ccnc(N2CCCC2)c1 | -20.17
Cc1cc(NC(=O)NCC2CCN(CCO)CC2)no1 | 13.32
COCCn1ccnc1CN1CCN(C)C(CO)C1 (centres undefined) | -3.82
COc1cc(F)c(S(=O)(=O)N(C)CC(N)=O)cc1OC | 33.48
O=C(Cn1cc(Br)cn1)NC1CCc2nccn2C1 (centres undefined) | -4.73
O=C(c1ccc(C2CCCNC2)cc1)N1CCSCC1 (centres undefined) | -23.58
CN(C)c1ncccc1CNC(=O)COCC1CC1 | -2.02
CC(CN)N(C)C(=O)c1ccccc1Br (centres undefined) | 12.75
CCC(=O)N1CCCN(c2ccncc2Cl)CC1 | -2.88

Structure (SMILES) | Inhibition [%]
CSc1ncccc1C(=O)N1CCCC(C)(C#N)C1 (centres undefined) | -17.22
COc1ccc(CNc2ccncc2F)cc1C#N | -8.23
Cc1ccccc1OCCN1CCC(C(N)=O)CC1 | 0.98
NC(=O)NCC1CCN(Cc2ccccc2)C1 (centres undefined) | -16
O=C(NCCCN1CCc2ccccc2C1)C1CC1 | -1.62
CC(CO)Sc1ccc(S(=O)(=O)C(F)F)cc1 (centres undefined) | 16.44
CC(=O)N1CCN(c2ccc(CN)cc2)CC1 | -1.93
NC1CC(=O)c2ccccc21 (centres undefined) | 4.06
COCCNCCNC(=O)c1ccc(Cl)c(C)c1 | -10.19
O=C(NC1CC1)c1n[nH]c2ccccc12 | -5.33
OCc1cc(CNc2ncccn2)ccc1F | 6.43
CC1(C)C(=O)NCCN1S(=O)(=O)c1ccccc1 | -8.7
Cc1ncccc1CN1CCCCC1(C)C(N)=O (centres undefined) | -20.64
CC(C)NC(=O)CNC(=O)c1cc2cc(F)ccc2[nH]1 | -6.73
c1ccc2[nH]c(NCC3CCCO3)nc2c1 (centres undefined) | -27.33
OCc1ccncc1NCC1CCOCC1 | 8.94
COC(=O)CCCC(=O)N1CCC2(CCCC2)C1 | 14.7
CCOc1cccc(NC(=O)c2ccc(C)[nH]c2=O)n1 | 14.98
Cc1ccc(CC(=O)N2CCC[C@H]2CO)cc1O | 9.81
CC(C)n1nccc1NC(=O)CN(C)Cc1ccco1 | 9.78
CCn1cnnc1CNC(=O)c1cccc(N(C)C)c1 | -1.56
Cc1cccc(CNCCS(=O)(=O)N2CCOCC2)c1 | -1.09
CC(C)c1cccc(S(=O)(=O)N2CCCC2CN)c1 (centres undefined) | -46.42
C=C(C)CN1CCC(NC(=O)NC2CC2)CC1 | -6.54
O=C(NCc1nnc2n1CCC2)Nc1cn[nH]c1 | 21.21
